Screening data (PubChem)
Rows were chosen to be rich in hits. Some 8% of all compounds tested hit in one or more screens of this group.
HT1080-NT tox: qHTS for induction of synthetic lethality in tumor cells producing 2HG: qHTS for the HT-1080-NT fibrosarcoma cell line; HT-1080-NT fibrosarcoma viability, CellTiter-Glo ATP luminescence, 48 h; Potency, µM (series often up to 46.1 µM), usual class: cytotoxic; 360,000 tested, 1.6% active; AID 686970, 2013;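 also: NT is the 2HG producing partner of a matched IDH1 knockdown line; nearly all actives have a fitted effect of over 55% in size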
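Read-out is CellTiter-Glo luminescence after 10 minutes at room temperature, following 48 hours' compound treatment of HT-1080-NT cells (750 cells/well, RPMI, 5% FBS, 37 degrees C).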
KB-V1 cytotox: qHTS assay for MDR1-selective chemotherapeutics: Primary screen using the drug-selected MDR subline cells KB-V1 | KB-V1 MDR cells viability, CellTiter-Glo, 72 h | Potency, µM (highest dose often 46.1 µM), usual class: cytotoxic | 400,000 tested, 3.4% active; also: nearly all actives have a fitted effect of over 60% in size
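In this primary screen, KB-V1 cells overexpressing P-gp are incubated with library compounds (lowest to highest concentration) for 72 h at 37 degrees C before a luminescent ATP viability read.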
MCF10A rerep: A quantitative high throughput screen for small molecules that induce DNA re-replication in MCF 10a normal breast cells | MCF 10A DNA re-replication, Hoechst nuclear intensity, 48 h | 350,000 tested, 2.9% active | Potency, µM (top dose mostly 46.1 µM), most hits filed as activators; also: nearly all actives have a fitted effect of over 50% in size
KB-3-1 tox: qHTS assay for MDR1-selective chemotherapeutics: Primary screen using the parental adenocarcinoma cell KB-3-1; KB-3-1 viability, CellTiter-Glo ATP luminescence, 72 h; Potency, µM (top dose mostly 46.1 µM), hits mostly cytotoxic; 400,000 tested, 1.4% active; AID 1347075, 2019; also: nearly all actives have a fitted effect of over 60% in size
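Screening of KB-3-1 cells (DMEM, 10% FBS, phenol-red free) ran from lowest to highest compound concentration; after 72 h at 37 °C viability was read luminescently and curves fitted.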
HT1080 IDH1KD tx: qHTS for induction of synthetic lethality in tumor cells producing 2HG: qHTS for the HT-1080-IDH1KD cell line; HT-1080 IDH1 knockdown viability, ATP luminescence, 48 h; Potency, µM (highest dose often 46.1 µM), actives largely listed as cytotoxic; 360,000 tested, 2% active; AID 686971, 2013
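After a 2 h attachment period, IDH1KD HT-1080 cells took pin-transferred compound for 48 h at 37 °C; ATP-based luminescence after 10 min room-temperature reagent incubation reported viability.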
SW480 rereplic: A quantitative high throughput screen for small molecules that induce DNA re-replication in SW480 colon adenocarcinoma cells. SW480 DNA re-replication, Hoechst DNA content imaging, 48 h. Potency, µM (top dose mostly 46.1 µM), actives largely listed as activators. 340,000 tested, 1.8% active. AID 624297, 2012; also: nearly all actives have a fitted effect of over 55% in size
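SW480 cells exposed to compounds for 48 hr at 37 C, 5% CO2, then Hoechst-stained 40 min. Nuclear DNA content imaged by fluorescence scanning (405 nm excitation, 500-530 nm emission); re-replication scored as increased high-intensity nuclei.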
Numbers stand for hits; ! = not confirmed by another sample; [ ] = another dose, or the depositor's remark. Calls follow the shape of the dose curve; as a rule, active = well fitted curve in the direction sought with a large enough effect; inconclusive = small, poorly fitted or top-dose-only effect, or another doubt; inactive = no such curve, though single readings can be large; an effect the other way counts as inactive or inconclusive.

`CCOC(=O)c1sc(NC(=O)CSc2nnnn2-c2ccccc2)c(C(=O)OCC)c1C` gave HT1080-NT tox inactive, KB-V1 cytotox inactive, MCF10A rerep inactive, KB-3-1 tox inactive, HT1080 IDH1KD tx inactive and SW480 rereplic inactive.
`COc1ccc(C2CC(=O)N(CC(=O)Nc3ccc(C)c(Cl)c3)c3ccccc3S2)cc1OC` (stereo not given) gave KB-V1 cytotox 18µM and KB-3-1 tox inconclusive.
`CN(C)c1ccc(C(=O)NCc2ccc3c(c2)CCN3C(=O)c2ccccc2)cc1` gave KB-V1 cytotox inactive and KB-3-1 tox inactive.
Cc1ccc(-c2ccccc2NC(=O)CCl)o1 was read as HT1080-NT tox inactive, KB-V1 cytotox inactive, MCF10A rerep inconclusive, KB-3-1 tox inactive, HT1080 IDH1KD tx inactive[9.24 µM] and SW480 rereplic inactive.
`CCN(CC(=O)Nc1ccccc1OC)C(=O)CSCC(=O)Nc1ccc(OC)cc1` gave HT1080-NT tox 18.4µM, KB-V1 cytotox inconclusive, MCF10A rerep inactive, KB-3-1 tox inactive, HT1080 IDH1KD tx inconclusive and SW480 rereplic inactive.
`O=C1[C@H](Cc2ccccc2)NCCCC[C@@H](c2ccc(Cl)cc2)N1Cc1ccccc1` gave HT1080-NT tox inconclusive, KB-V1 cytotox 23µM!, MCF10A rerep inactive, KB-3-1 tox inconclusive, HT1080 IDH1KD tx inconclusive and SW480 rereplic inactive.
For CCCN(C(=O)Cn1c(=O)oc2cc(Cl)ccc21)c1ccc(C(C)C)cc1 the results were KB-V1 cytotox inactive and KB-3-1 tox inactive.
CCOC(=O)c1cc(NC(=O)C2C3C=CC(O3)C2C(=O)O)cc(C(=O)OCC)c1 (stereo not given) was read as HT1080-NT tox inactive, KB-V1 cytotox inactive, MCF10A rerep inactive, KB-3-1 tox inactive, HT1080 IDH1KD tx inactive and SW480 rereplic inactive.
Cc1ccc(Cl)cc1NCc1nnc2n1CCCCC2 was read as KB-V1 cytotox inactive and KB-3-1 tox inactive.
For N#Cc1c(C(F)(F)F)cc(-c2cccc(Cl)c2)[nH]c1=O the results were HT1080-NT tox inconclusive, KB-V1 cytotox inactive, MCF10A rerep 16µM, KB-3-1 tox inactive, HT1080 IDH1KD tx inconclusive and SW480 rereplic inconclusive.
CS(=O)(=O)N(CC(=O)Nc1ccccc1Sc1ccccc1)C1CCCCC1 was read as HT1080-NT tox inconclusive, KB-V1 cytotox 5.8µM, MCF10A rerep inconclusive, KB-3-1 tox inconclusive, HT1080 IDH1KD tx inconclusive and SW480 rereplic inactive.
For COc1cc(C(CCN2CCCCC2)c2c(OC)cc(OC)c3c(-c4ccccc4)cc(=O)oc23)cc(OC)c1OC (stereo not given) the results were HT1080-NT tox inactive, KB-V1 cytotox inconclusive, MCF10A rerep inactive, KB-3-1 tox inconclusive, HT1080 IDH1KD tx inactive and SW480 rereplic inactive.
Screening CCCCNC(=O)c1cc(-c2ccc(F)cc2)on1 returned HT1080-NT tox inconclusive, KB-V1 cytotox 16µM, MCF10A rerep inactive, KB-3-1 tox 18µM, HT1080 IDH1KD tx inconclusive and SW480 rereplic inactive.
Screening Cc1ccc(Cl)cc1NC(=O)CNC(=O)N1CC(=O)Nc2ccccc21 returned HT1080-NT tox inactive, KB-V1 cytotox inactive, MCF10A rerep inactive, KB-3-1 tox inactive, HT1080 IDH1KD tx inactive and SW480 rereplic 29µM.
Screening COc1ccc(-n2c(SCC(=O)NCc3ccc(Cl)cc3)nc3ccsc3c2=O)cc1 returned KB-V1 cytotox inconclusive and KB-3-1 tox inactive.
